In PubChem BioAssay:
For part of these data: Results with a measured potency or affinity are listed apart. Activity calls are given as the source filed them. Unless noted, the rule behind the calls is not given here.

Legend:
[1] = antimalarial activity against Dd2 strain (AID 2302;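 active = growth inhibition above 50% at the single 2 µM test dose, taken to imply half-maximal potency below 2 µM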;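 note: 0% = DMSO untreated growth and 100% = chloroquine plus artemisinin killed control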); conditions: P. falciparum Dd2 in RBCs, LDH growth readout, 72 h; at 2 µM; hits give high values
[2] = human hepatoma cell viability loss – ATP luminescence, cytotoxicity control for P. falciparum antimalarial project, primary screen (AID 2303;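 active = inhibition above 50%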;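 note: 0% = DMSO wells and 100% = digitonin-killed cells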); conditions: HepG2 viability, 24-48 h, at 10 µM, hits give high values
[3] = target: L-lactate dehydrogenase (Plasmodium falciparum (isolate CDC / Honduras)) (UniProt Q27743); experiment: PfLDH activity inhibition – cell lysate, 3D7 strain, counter-screen for P. falciparum growth inhibition project (AID 2304);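 note: 0% = vehicle and 100% = reference inhibitor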; conditions: P. falciparum 3D7 crude extract, LDH APAD/NBT absorbance; at 2 µM; hits give high values
Sequence of L-lactate dehydrogenase (Plasmodium falciparum (isolate CDC / Honduras)) (Q27743 whole entry, looked up): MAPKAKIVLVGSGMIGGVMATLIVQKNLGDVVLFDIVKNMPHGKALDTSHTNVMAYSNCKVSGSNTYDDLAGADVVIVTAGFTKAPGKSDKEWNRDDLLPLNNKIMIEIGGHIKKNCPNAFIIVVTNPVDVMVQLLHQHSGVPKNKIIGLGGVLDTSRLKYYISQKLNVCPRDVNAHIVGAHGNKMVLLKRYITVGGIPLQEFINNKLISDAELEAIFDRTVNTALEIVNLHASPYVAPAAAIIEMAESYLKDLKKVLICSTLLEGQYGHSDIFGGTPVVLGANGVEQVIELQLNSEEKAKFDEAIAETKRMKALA

[4] = inhibition of 3D7 malaria parasite growth – strain 3D7 (AID 2306);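 note: 0% = DMSO wells and 100% = chloroquine plus artemisinin control wells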; conditions: P. falciparum 3D7 erythrocytic growth, LDH absorbance, 72 h; at 2 µM; hits give high values
[5] = target: Calcium-dependent protein kinase 1 (Plasmodium falciparum (isolate 3D7)) (UniProt P62344); experiment: PfCDPK1 kinase inhibitors, biochemical, TCAMS library (AID 1159585; cut-off not given, nearly all actives have IC50 up to about 0.98 µM;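 note: inhibitors leave more ATP so luminescence rises with inhibition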); conditions: recombinant PfCDPK1, Kinase-Glo ATP depletion luminescence
Sequence of Calcium-dependent protein kinase 1 (Plasmodium falciparum (isolate 3D7)) (P62344 whole entry, looked up): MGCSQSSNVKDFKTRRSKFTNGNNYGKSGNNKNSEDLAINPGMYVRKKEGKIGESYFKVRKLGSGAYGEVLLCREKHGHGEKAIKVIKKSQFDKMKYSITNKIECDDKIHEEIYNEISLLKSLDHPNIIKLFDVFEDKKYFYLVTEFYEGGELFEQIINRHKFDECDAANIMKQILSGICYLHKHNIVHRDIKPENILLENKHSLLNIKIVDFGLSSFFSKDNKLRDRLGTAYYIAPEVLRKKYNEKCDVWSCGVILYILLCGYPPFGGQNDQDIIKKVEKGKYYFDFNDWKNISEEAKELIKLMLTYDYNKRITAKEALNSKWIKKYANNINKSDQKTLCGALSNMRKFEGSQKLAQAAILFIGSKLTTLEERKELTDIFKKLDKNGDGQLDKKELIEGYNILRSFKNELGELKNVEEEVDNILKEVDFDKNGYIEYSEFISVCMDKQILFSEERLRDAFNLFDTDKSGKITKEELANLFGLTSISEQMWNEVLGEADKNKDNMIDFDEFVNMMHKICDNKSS

[6] = target: Plasmodium falciparum protein kinase 6 (PK6, PF3D7_1337100) (UniProt Q8IDW1); experiment: PfPK6 kinase inhibitors, biochemical, TCAMS library (AID 1159586); conditions: recombinant PfPK6, Kinase-Glo ATP depletion luminescence
Sequence of Plasmodium falciparum protein kinase 6 (PK6, PF3D7_1337100) (Q8IDW1 1-305): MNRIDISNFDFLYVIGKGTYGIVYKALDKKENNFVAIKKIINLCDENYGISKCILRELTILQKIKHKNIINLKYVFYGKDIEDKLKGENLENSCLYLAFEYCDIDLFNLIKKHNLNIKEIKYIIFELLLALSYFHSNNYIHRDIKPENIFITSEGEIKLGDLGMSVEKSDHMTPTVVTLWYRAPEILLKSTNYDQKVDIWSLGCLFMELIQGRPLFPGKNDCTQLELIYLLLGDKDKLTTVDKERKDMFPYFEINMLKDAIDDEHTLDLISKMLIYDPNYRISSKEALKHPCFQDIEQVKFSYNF

[7] = target: Protein kinase 7 (PK7), Plasmodium falciparum 3D7 (PF3D7_0213400) (UniProt Q7YTF7); experiment: inhibition of Plasmodium PK7 catalytic activity – biochemical, TCAMS antimalarial set, Kinase-Glo luminescence (AID 1159587); conditions: recombinant PfPK7, Kinase-Glo ATP depletion luminescence
Sequence of Protein kinase 7 (PK7), Plasmodium falciparum 3D7 (PF3D7_0213400) (Q7YTF7 1-343): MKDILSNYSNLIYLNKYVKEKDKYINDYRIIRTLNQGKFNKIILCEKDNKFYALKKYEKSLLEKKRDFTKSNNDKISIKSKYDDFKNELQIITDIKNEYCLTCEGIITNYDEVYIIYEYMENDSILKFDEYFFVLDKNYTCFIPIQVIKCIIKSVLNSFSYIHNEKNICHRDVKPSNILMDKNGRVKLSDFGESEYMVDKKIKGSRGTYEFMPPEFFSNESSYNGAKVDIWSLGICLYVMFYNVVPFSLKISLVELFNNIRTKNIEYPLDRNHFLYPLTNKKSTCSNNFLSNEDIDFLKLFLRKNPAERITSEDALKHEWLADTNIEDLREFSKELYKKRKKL

[8] = target: Calcium-dependent protein kinase 4 (Plasmodium falciparum (isolate 3D7)) (UniProt Q8IBS5); experiment: PfCDPK4 kinase inhibitors, biochemical, TCAMS library (AID 1159588; cut-off not given, nearly all actives have IC50 up to about 0.91 µM); conditions: recombinant PfCDPK4, Kinase-Glo ATP depletion luminescence
Sequence of Calcium-dependent protein kinase 4 (Plasmodium falciparum (isolate 3D7)) (Q8IBS5 whole entry, looked up): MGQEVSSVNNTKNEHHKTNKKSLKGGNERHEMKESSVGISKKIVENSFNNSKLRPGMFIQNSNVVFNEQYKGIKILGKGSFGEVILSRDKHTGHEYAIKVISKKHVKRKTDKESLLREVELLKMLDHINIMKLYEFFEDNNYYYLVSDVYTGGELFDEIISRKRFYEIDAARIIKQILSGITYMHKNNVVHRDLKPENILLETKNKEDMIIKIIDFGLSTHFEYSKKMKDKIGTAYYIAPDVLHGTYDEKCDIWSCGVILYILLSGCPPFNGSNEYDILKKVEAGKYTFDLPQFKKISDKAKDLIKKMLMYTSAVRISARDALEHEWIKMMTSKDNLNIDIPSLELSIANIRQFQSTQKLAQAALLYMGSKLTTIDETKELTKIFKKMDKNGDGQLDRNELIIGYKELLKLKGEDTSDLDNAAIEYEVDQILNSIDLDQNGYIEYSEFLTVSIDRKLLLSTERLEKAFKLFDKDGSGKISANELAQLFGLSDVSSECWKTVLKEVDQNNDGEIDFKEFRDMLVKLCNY

CC[C@H](C)CNC(=O)c1cncc(-c2ccc(CNC3Cc4ccccc4C3)cc2)c1
inactive: inhibition [2] 14% | inhibition [3] 3% | outcome [5] | outcome [6] | outcome [7] | outcome [8]
active: growth inhibition [1] 95% | growth inhibition [4] 101%

COc1cc(C(=O)NC2CCc3ccccc32)cc(Cl)c1OC (stereo unspecified)
active: growth inhibition [1] 60% | growth inhibition [4] 85%
inactive: inhibition [2] 12% | inhibition [3] -4% | outcome [5] | outcome [6] | outcome [7] | outcome [8]

NC(=O)C1CCN(Cc2ccc(-c3ccc(-c4nc5ccc(F)cc5[nH]4)cc3)cc2)CC1
inactive: inhibition [2] 12% | inhibition [3] 7% | outcome [5] | outcome [6] | outcome [7] | outcome [8]
active: growth inhibition [1] 100% | growth inhibition [4] 101%

COc1ccc(CC2(CO)CCN(Cc3ccc(O)c(Cl)c3)CC2)cc1
inactive: growth inhibition [1] 14% | inhibition [2] -6% | inhibition [3] -2% | outcome [5] | outcome [6] | outcome [7] | outcome [8]
active: growth inhibition [4] 98%

Nc1nc(N)c2c(Oc3cccc4ccccc34)cccc2n1
active: growth inhibition [4] 96%
inactive: growth inhibition [1] 10% | inhibition [2] 42% | inhibition [3] 6% | outcome [5] | outcome [6] | outcome [7] | outcome [8]

COc1ccnc(NCCCNCc2cn(S(=O)(=O)c3ccccc3)c3ccccc23)c1
inactive: growth inhibition [1] 18% | inhibition [3] -2% | outcome [5] | outcome [6] | outcome [7] | outcome [8]
active: inhibition [2] 57% | growth inhibition [4] 99%

CN1CCN(Cc2cccc(-c3ccc4c(Nc5ccc(Oc6ccccc6)cc5)ccnc4c3)c2)CC1
active: growth inhibition [1] 100% | growth inhibition [4] 101%
inactive: inhibition [2] 41% | inhibition [3] 6% | outcome [5] | outcome [6] | outcome [7] | outcome [8]

CC(C)(C)c1ccc(C(=O)NC2CCC(CCN3CCc4ccc(S(C)(=O)=O)cc4CC3)CC2)cc1C(F)(F)F (stereo unspecified)
inactive: growth inhibition [1] 11% | inhibition [3] -8% | outcome [5] | outcome [6] | outcome [7] | outcome [8]
active: inhibition [2] 54% | growth inhibition [4] 88%

Fc1ccc(-c2cc(NCCCn3ccnc3)nc(-c3cccnc3)n2)cc1
inactive: inhibition [2] 11% | inhibition [3] 0% | outcome [5] | outcome [6] | outcome [7] | outcome [8]
active: growth inhibition [1] 70% | growth inhibition [4] 99%

CC(C(=O)Nc1ccc(Br)cc1Br)N1CCN(C(=O)c2ccco2)CC1 (stereo unspecified)
active: growth inhibition [1] 84% | growth inhibition [4] 91%
inactive: inhibition [2] 3% | inhibition [3] -3% | outcome [5] | outcome [6] | outcome [7] | outcome [8]

FC(F)(F)c1ccc2nc(-c3ccc(-c4cccc(CNCc5cnn(-c6ccccc6)n5)c4)cc3)[nH]c2c1
inactive: inhibition [2] 19% | inhibition [3] -1% | outcome [5] | outcome [6] | outcome [7] | outcome [8]
active: growth inhibition [1] 83% | growth inhibition [4] 99%

CC(O)CNc1nc2ccccc2n1CC(=O)Nc1cccc(C(=O)Nc2cccc(C(F)(F)F)c2)c1 (stereo unspecified)
active: growth inhibition [1] 95% | growth inhibition [4] 99%
inactive: inhibition [2] 2% | inhibition [3] 0% | outcome [5] | outcome [6] | outcome [7] | outcome [8]

CCN(CC)CCN(Cc1ccc(-c2ccc(C(F)(F)F)cc2)cc1)C(=O)Cn1c(CCc2ccc(F)c(F)c2F)nc(=O)c2ccccc21
active: growth inhibition [1] 66% | growth inhibition [4] 97%
inactive: inhibition [2] 38% | inhibition [3] -10% | outcome [5] | outcome [6] | outcome [7] | outcome [8]

Fc1ccc(C(OCC2CCCN(Cc3cccc4cccnc34)C2)c2ccc(F)cc2)cc1 (stereo unspecified)
inactive: inhibition [2] 21% | inhibition [3] 3% | outcome [5] | outcome [6] | outcome [7] | outcome [8]
active: growth inhibition [1] 97% | growth inhibition [4] 98%

CCN(CC)c1nc(-c2ccccc2)cc(-c2ccccc2)c1C#N
active: growth inhibition [1] 66% | growth inhibition [4] 100%
inactive: inhibition [2] -7% | inhibition [3] 2% | outcome [5] | outcome [6] | outcome [7] | outcome [8]

CN1CCN(c2ccnc3ccc(NC(=O)Nc4cccc5c(Br)cccc45)cc23)CC1
active: growth inhibition [1] 96% | growth inhibition [4] 100%
inactive: inhibition [2] 7% | inhibition [3] 6% | outcome [5] | outcome [6] | outcome [7] | outcome [8]

CCOc1ccc2c(NN=Cc3ccccc3OC)cc(C)nc2c1
inactive: inhibition [2] 11% | inhibition [3] 0% | outcome [5] | outcome [6] | outcome [7] | outcome [8]
active: growth inhibition [1] 93% | growth inhibition [4] 99%

Cc1cc(N[C@@H](Cc2ccccc2)C(=O)NCCc2ccccc2)nc(NCCc2ccccc2)n1
inactive: inhibition [2] -4% | inhibition [3] -2% | outcome [5] | outcome [6] | outcome [7] | outcome [8]
active: growth inhibition [1] 57% | growth inhibition [4] 100%

Nc1nc(N)c2c(ccc3c2ccn3C2CCCCC2)n1
inactive: growth inhibition [1] 46% | inhibition [3] 0% | outcome [5] | outcome [6] | outcome [7] | outcome [8]
active: inhibition [2] 67% | growth inhibition [4] 97%

COc1ccc2nc3cc(Cl)ccc3c(NCCCN3CCNCC3)c2c1
active: growth inhibition [1] 74% | growth inhibition [4] 104%
inactive: inhibition [2] 18% | inhibition [3] -3% | outcome [5] | outcome [6] | outcome [7] | outcome [8]

Cc1cccc2[nH]c(-c3ccc(-c4ccc(CNCc5ccccc5)cc4)s3)nc12
inactive: inhibition [2] 22% | inhibition [3] -1% | outcome [5] | outcome [6] | outcome [7] | outcome [8]
active: growth inhibition [1] 87% | growth inhibition [4] 103%

CC(C)NCc1ccc(-c2ccc(CN3CCCC(c4ccccc4)C3)cc2)c(C(=O)NCC2CCCCC2)c1 (stereo unspecified)
active: growth inhibition [1] 53% | inhibition [2] 79% | growth inhibition [4] 97%
inactive: inhibition [3] -3% | outcome [5] | outcome [6] | outcome [7] | outcome [8]

CCCOc1cc(O)c(-c2n[nH]c(C)c2Oc2ccccc2)cc1CC
active: growth inhibition [4] 91%
inactive: growth inhibition [1] 46% | inhibition [2] -14% | inhibition [3] 1% | outcome [5] | outcome [6] | outcome [7] | outcome [8]

CSc1nc2cc3c(cc2n1C(=O)c1ccc(C)cc1)OCCO3
inactive: growth inhibition [1] -1% | inhibition [2] -6% | inhibition [3] -6% | outcome [5] | outcome [6] | outcome [7] | outcome [8]
active: growth inhibition [4] 99%

CN(CCN(C)C(=O)NCc1ccccc1)C(=O)NCc1ccccc1
active: growth inhibition [4] 101%
inactive: growth inhibition [1] 0% | inhibition [2] 2% | inhibition [3] 1% | outcome [5] | outcome [6] | outcome [7] | outcome [8]

O=C(/C=C/c1cccc(C(F)(F)F)c1)NCCCCCN1CCN(C(=O)Nc2ccc(Cl)c(Cl)c2)CC1
inactive: growth inhibition [1] -1% | inhibition [2] 29% | inhibition [3] 4% | outcome [5] | outcome [6] | outcome [7] | outcome [8]
active: growth inhibition [4] 89%

CCOc1ccc2nc(C)cc(NN=Cc3cccc(F)c3)c2c1
active: growth inhibition [4] 100%
inactive: growth inhibition [1] 23% | inhibition [2] -3% | inhibition [3] 0% | outcome [5] | outcome [6] | outcome [7] | outcome [8]

Cc1ccc(NC(=O)c2ccc(NCCCN(C)Cc3ccccc3)c([N+](=O)[O-])c2)cc1F
inactive: inhibition [2] 12% | inhibition [3] -7% | outcome [5] | outcome [6] | outcome [7] | outcome [8]
active: growth inhibition [1] 61% | growth inhibition [4] 101%

COc1ccc2c(NN=Cc3cccc(C)n3)cc(-c3ccccc3)nc2c1
active: growth inhibition [4] 97%
inactive: growth inhibition [1] 25% | inhibition [2] -7% | inhibition [3] 3% | outcome [5] | outcome [6] | outcome [7] | outcome [8]

CC(=O)Nc1ncc(C(=O)Nc2cccc(-c3cccc(-c4nc5ccccc5[nH]4)c3)c2)s1
inactive: growth inhibition [1] 38% | inhibition [2] 16% | inhibition [3] 0% | outcome [5] | outcome [6] | outcome [7] | outcome [8]
active: growth inhibition [4] 92%

COC(=O)c1cccc(NC(=O)NC2CCN(c3ccnc(Nc4cc(OC)c(OC)c(OC)c4)n3)C2)c1 (stereo unspecified)
inactive: inhibition [2] 7% | inhibition [3] 3% | outcome [5] | outcome [6] | outcome [7] | outcome [8]
active: growth inhibition [1] 68% | growth inhibition [4] 99%

c1cc(Nc2nc(-c3ccc(-c4csc(Nc5ccncc5)n4)cc3)cs2)ccn1
active: growth inhibition [1] 99% | inhibition [2] 91% | growth inhibition [4] 100%
inactive: inhibition [3] -4% | outcome [5] | outcome [6] | outcome [7] | outcome [8]

COc1cccc(CN(C(=O)Nc2ccccc2F)[C@H]2C[C@H]3C(=O)Nc4cc(F)ccc4C(=O)N3C2)c1
active: growth inhibition [1] 75% | growth inhibition [4] 93%
inactive: inhibition [2] -7% | inhibition [3] 3% | outcome [5] | outcome [6] | outcome [7] | outcome [8]

CC(C)(C)c1ccc(S(=O)(=O)Nc2ccccc2Cn2nc(N3CCNCC3)ccc2=O)cc1
inactive: inhibition [2] -5% | inhibition [3] 2% | outcome [5] | outcome [6] | outcome [7] | outcome [8]
active: growth inhibition [1] 97% | growth inhibition [4] 98%

COc1cc(F)c2ncc(Cl)c(CCN3CCC(NCc4ccc5c(n4)NC(=O)CO5)CC3)c2c1
inactive: growth inhibition [1] 19% | inhibition [2] 20% | inhibition [3] -1% | outcome [5] | outcome [6] | outcome [7] | outcome [8]
active: growth inhibition [4] 89%

CC(=O)Nc1ccc(CNCCc2ccc(NC(=O)c3cc(Cl)cc(Cl)c3)cc2)cc1
active: growth inhibition [4] 102%
inactive: growth inhibition [1] 31% | inhibition [2] 10% | inhibition [3] -1% | outcome [5] | outcome [6] | outcome [7] | outcome [8]

CCCC(C)Nc1nc(C)cc(N[C@@H](Cc2ccccc2)C(=O)NCc2ccc(C)cc2)n1 (stereo partly specified)
active: growth inhibition [1] 93% | growth inhibition [4] 101%
inactive: inhibition [2] 22% | inhibition [3] 5% | outcome [5] | outcome [6] | outcome [7] | outcome [8]

Cc1ccc2c(O)c([N+](=O)[O-])c(=O)[nH]c2c1
active: growth inhibition [4] 98%
inactive: growth inhibition [1] -1% | inhibition [2] 3% | inhibition [3] -4% | outcome [5] | outcome [6] | outcome [7] | outcome [8]

COc1ccc2c(c1)CCCC2NCCCCNC(=O)c1ccc(NC(=O)c2ccc(Cl)cc2)cc1 (stereo unspecified)
active: growth inhibition [4] 100%
inactive: growth inhibition [1] 49% | inhibition [2] 27% | inhibition [3] -7% | outcome [5] | outcome [6] | outcome [7] | outcome [8]

O=C(N[C@@H](CC1CCCCC1)C(=O)NCCc1ccc(Cl)c(Cl)c1)c1ccc(O)c(-c2ccc(Cl)c(Cl)c2)c1
inactive: inhibition [2] -11% | inhibition [3] -2% | outcome [5] | outcome [6] | outcome [7] | outcome [8]
active: growth inhibition [1] 99% | growth inhibition [4] 100%

CN1CCCc2ccc(NC(=O)c3ccc(-c4cc(C(F)(F)F)nn4C)s3)cc2C1
inactive: growth inhibition [1] 34% | inhibition [2] 16% | inhibition [3] -1% | outcome [5] | outcome [6] | outcome [7] | outcome [8]
active: growth inhibition [4] 88%

COc1cc(NC(=O)NC(CCN2CCC3(CCc4ccccc43)CC2)c2ccc(Cl)c(Cl)c2)cc(OC)c1OC (stereo unspecified)
active: growth inhibition [1] 66% | inhibition [2] 66% | growth inhibition [4] 90%
inactive: inhibition [3] 6% | outcome [5] | outcome [6] | outcome [7] | outcome [8]
